In PubChem BioAssay (EPA / NIEHS):
Results filed as inconclusive are left out. Active and inactive are the calls of the source. How the source made its calls, unless noted: active means hit-call score of the fitted dose curve at least 0.9, where 1 is the maximum; inconclusive means response in the unintended direction; inactive means score below 0.9.

Columns and labels:
[1] = TOX21_p53_BLA_p2_viability: Viability Assessment in the Tox21 HCT-116 p53 Agonism Beta-lactamase Assay, Phase 2 (AID 2283591);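 further: compound exposure lasted 16 h at 37 °C; actives lower the ATP signal meaning cytotoxicity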
In short: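 HCT-116 p53-bla cells (4000/well) rested 5 h at 37C, then received compounds in DMSO (217-fold dilution) for 16 h at 37C, 5% CO2. After the CCF4 read, CellTiter-Glo was added; ATP luminescence was read after 30 min at room temperature.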

[2] = molecular target: Cellular tumor antigen p53 (Homo sapiens) (UniProt P04637); assay: TOX21_p53_BLA_p2_ratio: Tox21 HCT-116 p53 Agonism Beta-lactamase Assay, Ratio, Phase 2 (AID 2283592)
Cellular tumor antigen p53 (Homo sapiens), sequence (P04637 whole entry, looked up): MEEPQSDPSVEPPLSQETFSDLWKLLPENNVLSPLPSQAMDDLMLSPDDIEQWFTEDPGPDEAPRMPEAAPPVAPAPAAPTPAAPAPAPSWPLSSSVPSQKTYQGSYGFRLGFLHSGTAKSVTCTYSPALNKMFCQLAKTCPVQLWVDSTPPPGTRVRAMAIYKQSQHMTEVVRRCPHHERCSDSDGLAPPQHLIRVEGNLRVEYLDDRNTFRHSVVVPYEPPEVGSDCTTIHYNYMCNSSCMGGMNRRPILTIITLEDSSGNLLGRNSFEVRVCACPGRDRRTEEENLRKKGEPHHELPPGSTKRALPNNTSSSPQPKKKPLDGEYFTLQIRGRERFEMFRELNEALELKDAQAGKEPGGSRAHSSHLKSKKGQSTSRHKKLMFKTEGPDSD
In short: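 Ratio endpoint: beta-lactamase cleavage of CCF4-AM, blue (460 nm) over green (530 nm). HCT116 reporter line; 16 h treatment, 37C; substrate 2 h RT.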

[3] = TOX21_p53_BLA_p3_viability: Viability Assessment in the Tox21 HCT-116 p53 Agonism Beta-lactamase Assay, Phase 3 (AID 2283593);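 further: cells exposed to compound for 16 h before reading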
In short: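 HCT-116 cells (4000/well) rested 5 h at 37C, then got DMSO compounds by pin tool (217-fold dilution) for 16 h at 37C, 5% CO2. After the bla read, CellTiter-Glo was added and luminescence read at 30 min, room temperature.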

[4] = molecular target: Cellular tumor antigen p53 (Homo sapiens) (UniProt P04637); assay: TOX21_p53_BLA_p5_ratio: Tox21 HCT-116 p53 Agonism Beta-lactamase Assay, Ratio, Phase 5 (AID 2283599)
In short: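 HCT-116 cells carrying a p53-inducible beta-lactamase reporter were seeded at 4000 cells/well and dosed after 5 h with compound in DMSO (217-fold dilution). After 16 h at 37C, CCF4-AM substrate was added for 2 h, and the 460/530 nm emission ratio was scored as gain-of-signal versus DMSO.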

[5] = TOX21_p53_BLA_p5_viability: Viability Assessment in the Tox21 HCT-116 p53 Agonism Beta-lactamase Assay, Phase 5 (AID 2283600)
In short: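 Luciferase-coupled ATP quantitation of cells treated for 16 h (37C, 5% CO2) with test chemicals delivered in DMSO via a 217-fold dilution; 4000 cells/well; reagent incubated 30 min at room temperature before luminescence reading.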

[6] = TOX21_p53_BLA_p4_viability: Viability Assessment in the Tox21 HCT-116 p53 Agonism Beta-lactamase Assay, Phase 4 (AID 2283597);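 further: hits lower the luminescence signal meaning cytotoxicity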
In short: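 Cytotoxicity was inferred from loss of CellTiter-Glo luminescence. HCT116 cells had been dosed with compounds after 5 h plating, incubated 16 h at 37C and 5% CO2, and exposed to the CCF4-AM substrate for 2 h.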

[7] = molecular target: Cellular tumor antigen p53 (Homo sapiens) (UniProt P04637); assay: TOX21_p53_BLA_p4_ratio: Tox21 HCT-116 p53 Agonism Beta-lactamase Assay, Ratio, Phase 4 (AID 2283601)
In short: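 HCT116 cells carrying an inducible beta-lactamase reporter were plated at 4000 cells/well, rested 5 h, then exposed to compounds in DMSO (217-fold dilution) for 16 h at 37C. CCF4-AM substrate was loaded 2 h at room temperature; 460/530 nm emission ratio scored gain-of-signal versus DMSO.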

[8] = CCTE_Harrill_HTTr_Viability_MCF7: CCTE's 6-hour Cell Viability Assessment for the High-Throughput Transcriptomics (HTTr) Platform, in MCF-7 cells cultured in DMEM + 10% fetal bovine serum, Harrill Lab (AID 2284010; active means hit-call score of the fitted dose curve at least 0.9, where 1 is the maximum; inactive means score below 0.9)
In short: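 Propidium iodide exclusion, imaged by high-content analysis, gauged viability after a six-hour exposure across eight concentrations. Cells were MCF-7 grown in DMEM with 10% fetal bovine serum; fits run in both directions against DMSO.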

[9] = CCTE_Harrill_HTTr_Apoptosis_MCF7: CCTE's 6-hour Apoptosis Assessment for the High-Throughput Transcriptomics (HTTr) Platform, in MCF-7 cells cultured in DMEM + 10% fetal bovine serum, Harrill Lab (AID 2284011; active means hit-call score of the fitted dose curve at least 0.9, where 1 is the maximum; inactive means score below 0.9)
In short: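 MCF-7 cells in DMEM + 10% fetal bovine serum were exposed to chemicals for 6 hours over an eight-point dilution series. Caspase-3/7 activation was imaged by high content imaging with CellEvent Caspase 3/7 Green; bidirectional fitting used DMSO as baseline.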

[10] = CCTE_Harrill_HTTr_CellCount_MCF7: CCTE's Cell Proliferation Assessment for the High-Throughput Transcriptomics (HTTr) Platform, Harrill Lab (AID 2284012);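 further: cells exposed to compound for six hours; intended direction is loss of nuclei count meaning fewer cells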
In short: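 Cell count from high-content imaging of Hoechst-labeled nuclei serves as viability/growth readout. Chemicals were applied to MCF-7 cells in eight concentrations for six hours, with fitting in both directions relative to DMSO.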

[11] = CCTE_Shafer_MEA_dev_firing_rate_mean: CCTE's Neural Network Formation Assay for Mean Firing Rate, Shafer Lab (AID 2284031; active means hit-call score of the fitted dose curve at least 0.9, where 1 is the maximum; inactive means score below 0.9)
In short: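 Spike frequency (spikes/recording length, averaged over active electrodes) was recorded on days 5, 7, 9 and 12 and collapsed to AUC; rat cortical cultures received compound continuously over 12 days of network development.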

[12] = CCTE_Shafer_MEA_dev_per_burst_spike_percent: CCTE's Neural Network Formation Assay for Percent of Spikes in a Burst, Shafer Lab (AID 2284032; active means hit-call score of the fitted dose curve at least 0.9, where 1 is the maximum; inactive means score below 0.9;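 further: fitted as a decrease in burst spike percentage below DMSO baseline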)
In short: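 Value is trapezoidal AUC over recordings on days 5, 7, 9 and 12 of the well-mean fraction of spikes falling in single-electrode bursts; rat cortical cultures exposed continuously from plating, treatment renewed DIV 5 and 9, fitted downward against DMSO.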

[13] = CCTE_Shafer_MEA_dev_active_electrodes_number: CCTE's Neural Network Formation Assay for Number of Active Electrodes, Shafer Lab (AID 2284040)
In short: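 Counts electrodes per well firing at least 5 spikes/min, recorded on days 5, 7, 9 and 12 in rat cortical cultures dosed continuously from plating (treatment refreshed DIV 5, 9). Value is the area under the curve over recordings, fitted downward relative to DMSO.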

[14] = CCTE_Shafer_MEA_dev_bursting_electrodes_number: CCTE's Neural Network Formation Assay for Number of Bursting Electrodes, Shafer Lab (AID 2284043);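 further: potency is for loss of bursting electrodes relative to DMSO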
In short: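 Counted: electrodes with burst rate ≥1 per 2 min in each well. Cells: primary rat cortex, 1.5 x 10^5/well, on 16-electrode MEA wells. Exposure: DIV 0–12, compound renewed DIV 5 and 9. Recording days 5, 7, 9, 12; AUC vs DMSO baseline.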

[15] = CCTE_Shafer_MEA_dev_per_burst_interspike_interval: CCTE's Neural Network Formation Assay for Burst Interspike Interval, Shafer Lab (AID 2284044; active means hit-call score of the fitted dose curve at least 0.9, where 1 is the maximum; inactive means score below 0.9;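 further: potency for a decrease of within-burst interspike interval below DMSO level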)
In short: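 Rat cortical primary cultures, 16 electrodes/well; compound from plating, renewed with full media change DIV 5 and 9. Spikes via adaptive detector; per-burst ISI well-mean over active bursting electrodes; AUC of DIV 5/7/9/12 recordings; loss-direction fit vs DMSO.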

[16] = CCTE_Shafer_MEA_dev_burst_duration_mean: CCTE's Neural Network Formation Assay for Mean Burst Duration, Shafer Lab (AID 2284045; active means hit-call score of the fitted dose curve at least 0.9, where 1 is the maximum; inactive means score below 0.9)
In short: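 Network-formation assay in primary rat cortical neurons; treatment spans twelve days of development. Mean burst duration per well is integrated by trapezoidal AUC and fitted in the loss-of-signal direction against DMSO baseline.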

[17] = CCTE_Shafer_MEA_dev_interburst_interval_mean: CCTE's Neural Network Formation Assay for Mean Interburst Interval, Shafer Lab (AID 2284046; active means hit-call score of the fitted dose curve at least 0.9, where 1 is the maximum; inactive means score below 0.9;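 further: well-mean interburst interval of bursting electrodes as AUC over four recording days; curve fitted for decrease in interburst interval relative to DMSO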)
In short: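 Network formation assay in primary rat cortical cultures, exposed from DIV 0 to 12. Mean interburst interval per well, integrated as AUC over four recordings.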

[18] = CCTE_Shafer_MEA_dev_network_spike_number: CCTE's Neural Network Formation Assay for Number of Network Spikes, Shafer Lab (AID 2284048; active means hit-call score of the fitted dose curve at least 0.9, where 1 is the maximum; inactive means score below 0.9;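 further: synchronized bursts across electrodes counted on days 5 7 9 12 and integrated as AUC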)
In short: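 Extracellular recordings from 16-electrode wells track network formation in rat cortical cultures under continuous treatment from plating. The endpoint is network spike number, expressed as AUC across DIV 5–12 relative to DMSO vehicle.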

[19] = CCTE_Shafer_MEA_dev_network_spike_peak: CCTE's Neural Network Formation Assay for Mean Number of Electrodes in Network Spike, Shafer Lab (AID 2284049; active means hit-call score of the fitted dose curve at least 0.9, where 1 is the maximum; inactive means score below 0.9;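 further: fitted for loss of signal meaning fewer electrodes in network spikes than DMSO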)
In short: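 Continuous 12-day exposure of rat cortical cultures, starting at plating, on MEA plates. Endpoint: electrodes participating in network-spike peaks, AUC across DIV 5–12, DMSO as negative control.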

[20] = CCTE_Shafer_MEA_dev_spike_duration_mean: CCTE's Neural Network Formation Assay for Mean Spike Duration, Shafer Lab (AID 2284051; active means hit-call score of the fitted dose curve at least 0.9, where 1 is the maximum; inactive means score below 0.9;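 further: mean network spike duration pooled as area under curve over DIV 5 to 12 recordings; potency for a decrease in mean network spike duration versus DMSO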)
In short: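 With DMSO as baseline, loss of mean network spike duration was scored from extracellular recordings of rat cortical neurons on MEA plates. Exposure spanned plating to DIV 12; the four recording days were collapsed into one AUC value.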

[21] = CCTE_Shafer_MEA_dev_network_spike_duration_std: CCTE's Neural Network Formation Assay for Standard Deviation of Network Spike Duration, Shafer Lab (AID 2284052; active means hit-call score of the fitted dose curve at least 0.9, where 1 is the maximum; inactive means score below 0.9;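 further: area under curve of spike duration SD across recording days 5 to 12; hits are decreases in network spike duration SD versus DMSO vehicle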)
In short: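 Developing networks of rat cortical neurons were exposed over twelve days in vitro on 48-well MEA plates. Trapezoidal AUC of recordings (DIV 5–12) was analysed for signal loss relative to DMSO vehicle.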

[22] = CCTE_Shafer_MEA_dev_per_network_spike_spike_number_mean: CCTE's Neural Network Formation Assay for Mean Number of Spikes in a Network Spike, Shafer Lab (AID 2284053; active means hit-call score of the fitted dose curve at least 0.9, where 1 is the maximum; inactive means score below 0.9)
In short: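 First, rat cortical cells (1.5 x 10^5/well) were seeded onto MEA wells; second, dosing began at plating and was refreshed on DIV 5 and 9; finally, network-spike spike counts across DIV 5–12 were summarized as AUC.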

[23] = CCTE_Shafer_MEA_dev_per_network_spike_spike_percent: CCTE's Neural Network Formation Assay for Percent of Spikes in a Network Spike, Shafer Lab (AID 2284054; active means hit-call score of the fitted dose curve at least 0.9, where 1 is the maximum; inactive means score below 0.9)
In short: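 Developing networks of rat cortical neurons are dosed at day 0 and recorded extracellularly four times up to day 12. The endpoint is the area under the curve of percent spikes in network spikes, fitted in the negative direction relative to DMSO.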

[24] = CCTE_Shafer_MEA_dev_LDH: CCTE's Lactate Dehydrogenase Assay for Cytotoxicity in the Neural Network Formation Assay, Shafer Lab (AID 2284068);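 further: exposure for twelve days from plating with re-dosing on DIV 5 and 9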
In short: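 Developing rat cortical networks on MEA plates are exposed to compound for 12 days from plating. LDH activity is measured spectrophotometrically, with DMSO as baseline.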

[25] = CCTE_Shafer_MEA_dev_mutual_information_norm: CCTE's Neural Network Formation Assay for Mutual Information Normalization, Shafer Lab (AID 2284091; active means hit-call score of the fitted dose curve at least 0.9, where 1 is the maximum; inactive means score below 0.9)
In short: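 Exposure of primary rat cortical neurons began at plating and ran to DIV 12, with full media and treatment renewal after DIV 5 and 9 recordings. Mutual information AUC (DIV 5–12) was analysed for loss versus DMSO.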

[26] = CCTE_Shafer_MEA_dev_correlation_coefficient_mean: CCTE's Neural Network Formation Assay for Mean Correlation Coefficient, Shafer Lab (AID 2284093; active means hit-call score of the fitted dose curve at least 0.9, where 1 is the maximum; inactive means score below 0.9;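 further: well mean pairwise spike train correlation integrated as AUC over recording days 5 to 12; potency fitted for loss of correlation relative to DMSO vehicle wells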)
In short: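 Extracellular firing from rat cortical networks on 48-well MEAs, DMSO-referenced, negative fitting direction. Compound present from plating to DIV12; mean pairwise correlation per well integrated over DIV5–12 recordings by trapezoidal AUC.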

[27] = TAMU_PeakParms_SingleDonor1434_Chronotropy: Texas A&M University (TAMU) 1.5-hr Human Induced Pluripotent Stem Cell (iPSC)-derived Cardiomyocytes Calcium (Ca+2) Flux Assay for Cardiotoxicity: Chronotropy (changes in peak frequency) (AID 2284217; active means hit-call score of the fitted dose curve at least 0.9, where 1 is the maximum; inactive means score below 0.9); details: actives raise or lower the signal
In short: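 Using fluorescent Ca2+ flux, average beats per second are measured in human iPSC-derived cardiomyocytes treated 90 min (0.5% DMSO vehicle, 0.2–100 uM). Non-beating data points are removed; activity is modeled in both directions relative to DMSO controls.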

[28] = TAMU_PeakParms_SingleDonor1434_Asystole: Texas A&M University (TAMU) 1.5-hr Human Induced Pluripotent Stem Cell (iPSC)-derived Cardiomyocytes Calcium (Ca+2) Flux Assay for Cardiotoxicity: Asystole (quiescence of beating) (AID 2284328)
In short: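 Human iPSC-derived cardiomyocytes (donor 1434) were exposed to 0.2, 1, 10 and 100 uM compound in 0.5% DMSO for 90 min at 37C. Ca2+-dye fluorescence gave average peak frequency; POD is EC95, a 95% beat-rate drop versus DMSO.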

Compound: CCC(=O)C=CC1C(C)=CCCC1(C)C (stereo unspecified)
- outcome [1]: inactive
- outcome [2]: inactive
- outcome [3]: inactive
- outcome [4]: inactive
- outcome [5]: inactive

Compound: CC(C)Cc1ccc([C@@H](C)C(=O)NS(C)(=O)=O)cc1
- outcome [1]: inactive
- outcome [2]: inactive
- outcome [3]: inactive
- outcome [4]: inactive
- outcome [5]: inactive

Compound: O=C(O)CSCC(=O)NC1CCSC1=O (stereo unspecified)
- outcome [1]: inactive
- outcome [2]: inactive
- outcome [3]: inactive
- outcome [4]: inactive

Compound: CCN1CCC[C@H]1CNC(=O)c1cc(S(N)(=O)=O)ccc1OC
- outcome [1]: inactive
- outcome [2]: inactive
- outcome [3]: inactive
- outcome [6]: inactive
- outcome [5]: inactive
- outcome [7]: inactive

Compound: CC[C@H]1OC(=O)[C@H](C)[C@@H](O[C@H]2C[C@@](C)(OC)[C@@H](O)[C@H](C)O2)[C@H](C)[C@@H](O[C@@H]2O[C@H](C)C[C@H](N(C)C)[C@H]2O)[C@](C)(O)C[C@@H](C)CN(C)[C@H](C)[C@@H](O)[C@]1(C)O
- outcome [1]: inactive
- outcome [2]: inactive
- outcome [3]: inactive
- outcome [6]: inactive
- outcome [5]: inactive
- outcome [7]: inactive

Compound: c1ccc2cc3c4ccccc4c4ccccc4c3cc2c1
- outcome [1]: inactive
- outcome [2]: inactive
- outcome [3]: inactive
- outcome [5]: inactive
- outcome [8]: inactive
- outcome [9]: inactive
- outcome [10]: inactive
- outcome [11]: inactive
- AC50 [12]: 1.97 µM (active)
- outcome [13]: inactive
- AC50 [14]: 3.01 µM (active)
- AC50 [15]: 1.97 µM (active)
- outcome [16]: inactive
- outcome [17]: inactive
- outcome [18]: inactive
- AC50 [19]: 1.98 µM (active)
- AC50 [20]: 2.97 µM (active)
- outcome [21]: inactive
- outcome [22]: inactive
- AC50 [23]: 3.23 µM (active)
- AC50 [24]: 2.33 µM (active)
- outcome [25]: inactive
- AC50 [26]: 3.22 µM (active)
- AC50 [27]: 0.71 µM (active)
- outcome [28]: inactive
